Screening data deposited in PubChem by National Center for Advancing Translational Sciences (NCATS).
In the library only some 9.4% were active in any assay of this set; here they are far more common.
ELG1 genotoxic: inducers of genotoxicity in HEK293T ELG1-luciferase cells; HEK293T ELG1-luciferase reporter, luminescence, 16 h; Potency, µM (titrated, usually from 46 µM), for the others: top-dose activity change, positive = activation, actives largely listed as activators; 330,000 compounds, 1.3% hits; AID 504466; also: % of control where 0% means no effect; nearly all actives have a fitted effect of over 60% in size
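Genotoxicity was scored as increased ELG1-luciferase reporter signal, measured by ONE-Glo luminescence (30 min, room temperature). Compound or vehicle exposure of the HEK293T reporter cells lasted 16 hr at 37°C.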
FLuc counter: firefly luciferase modulation, counter-screen for miR-21 project; P08659; purified FLuc, Km substrates, luminescence inhibition; AID 588342; Potency, µM (series often up to 57.5 µM), inactives show top-dose activity change, negative = inhibition, usual class: inhibitors; 360,000 compounds, 6.9% hits;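 also: plate controls were vehicle for no effect and reference inhibitor for full effect; nearly all actives have a fitted effect of over 55% in size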
Target sequence (P08659 whole entry, looked up): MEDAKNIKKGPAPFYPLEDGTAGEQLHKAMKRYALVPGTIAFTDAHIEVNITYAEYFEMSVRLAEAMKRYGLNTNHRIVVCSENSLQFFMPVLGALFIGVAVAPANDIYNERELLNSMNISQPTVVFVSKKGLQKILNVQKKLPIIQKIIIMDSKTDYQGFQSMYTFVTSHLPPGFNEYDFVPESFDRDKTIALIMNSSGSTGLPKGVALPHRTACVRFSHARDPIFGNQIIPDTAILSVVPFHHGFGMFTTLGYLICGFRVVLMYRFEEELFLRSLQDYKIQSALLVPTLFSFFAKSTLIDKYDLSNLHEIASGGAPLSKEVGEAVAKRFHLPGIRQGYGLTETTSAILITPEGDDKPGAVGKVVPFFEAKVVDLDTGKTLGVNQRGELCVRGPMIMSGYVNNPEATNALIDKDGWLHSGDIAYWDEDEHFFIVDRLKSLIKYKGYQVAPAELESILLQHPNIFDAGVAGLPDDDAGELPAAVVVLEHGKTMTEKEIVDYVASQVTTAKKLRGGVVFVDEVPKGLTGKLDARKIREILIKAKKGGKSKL
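Biochemical qHTS of compounds, final roughly 60 µM downward over six points, against 10 nM purified firefly luciferase using Km concentrations of substrates (10 uM D-luciferin, 10 uM ATP) in Tris acetate pH 7.5 buffer; luminescence output.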
ELG1 repair inh: ELG1-dependent DNA repair inhibition | 330,000 compounds, 2.3% hits | HEK293T ELG1-luciferase reporter, luminescence, 16 h; DNA damage induced by 5-fluorouridine | Potency, µM (doses to about 46.1 µM), for inactives: at the highest dose activity change, negative = inhibition, usual class: inhibitors | AID 504467; also: % is scaled to controls: 0 for no effect and ±100 for the full control effect; nearly all actives have a fitted effect of over 55% in size
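Cells (2,000 per well) received 5-fluorouridine plus test compound or DMSO and were incubated 16 hr at 37 °C, 5% CO2. Luciferase activity was read by luminescence 30 min after ONE-Glo addition; signal suppression marked inhibition of damage-induced ELG1 function.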
Rab9 promoter act: activates the Rab9 promoter; Huh7 Rab9 promoter-luciferase reporter, luminescence, 24 h; Potency, µM (titrated, usually from 9.22 µM), for inactives: at the highest dose activation, negative = inhibition, most hits filed as activators; 320,000 compounds, 2.8% hits; AID 485297; also: % of control where 0% means no effect; nearly all actives have a fitted effect of over 60% in size
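Huh7 cells stably carrying Rab9 promoter–luciferase reporter, plated 1500 cells/well, compound added after 2 h and incubated 24 h at 37 °C; luciferase luminescence then read after 10 min with detection reagent.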
NPC1 promoter act: activates the NPC1 promoter. Huh7 NPC1 promoter luciferase reporter, 24 h. 320,000 compounds, 2.4% hits. AID 485313. Potency, µM (doses to about 9.22 µM), for the others: at the highest dose activation, most hits filed as activators; also: % of control where 0% means no effect; nearly all actives have a fitted effect of over 60% in size
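Stable NPC1-promoter luciferase Huh7 line; cpd (DMSO) 24 h, 37 °C, 5% CO2; Amplite luciferase reagent 10 min RT; luminescence readout. qHTS format.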
SMN2 splice enh: increases expression of the SMN2 splice variant; HEK293 SMN2-luciferase splicing reporter, luminescence, 30-36 h; Potency, µM (doses to about 46.1 µM), for inactives: at the top dose activity change, positive = activation, hits mostly activators; 210,000 compounds, 2.8% hits; AID 1458; also: % of control where 0% means no effect; nearly all actives have a fitted effect of over 55% in size
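HEK293 cells carry an SMN2 […]–luciferase reporter in which exon 7 inclusion puts luciferase in frame. Cells were plated 10-12 h before compound addition, then incubated 30-36 h at 37C. ONE-Glo luminescence was read; sodium butyrate at 4.5 mM final served as control.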
Numbers without * were called inactive; [ ] = remark or other dose. Calls follow the shape of the dose curve; as a rule, active = well fitted curve in the direction sought with a large enough effect; inconclusive = small, poorly fitted or top-dose-only effect, or another doubt; inactive = no such curve, though single readings can be large; an effect the other way counts as inactive or inconclusive. Potency is read from the fitted curve at half-maximal effect.

How did CC(C)(C)c1ccc(C(=O)O/N=C(\N)c2ccccn2)cc1 do in these assays?
ELG1 genotoxic: -5.4%; FLuc counter: 0.239µM*; ELG1 repair inh: inconclusive; Rab9 promoter act: -24.0%; NPC1 promoter act: -25.3%

How did CCOc1ccc(C(=O)NC(=S)Nc2ccccn2)cc1[N+](=O)[O-] do in these assays?
ELG1 genotoxic: 0.4%; FLuc counter: -6.3%; ELG1 repair inh: inconclusive; Rab9 promoter act: inconclusive; NPC1 promoter act: -1.8%; SMN2 splice enh: -68.4%

How did COc1cccc(-c2cc(C(=O)N3CCCc4ccccc43)no2)c1 do in these assays?
ELG1 genotoxic: 7.1%; FLuc counter: 12µM*; ELG1 repair inh: inconclusive; Rab9 promoter act: 2.5%; NPC1 promoter act: 28.2%; SMN2 splice enh: inconclusive

Results for CCOc1ccc(N=C2NC(=O)S/C2=C\c2ccc(Cl)cc2)cc1 ?
ELG1 genotoxic: 0.2%; FLuc counter: 1.8%; ELG1 repair inh: -7.3%; Rab9 promoter act: -3.0%; NPC1 promoter act: 0.5%; SMN2 splice enh: 9.0%

Results for O=C1CC(c2ccccc2)CC(O)=C1C=Nc1ccc(Cl)cc1 (centres undefined) ?
ELG1 genotoxic: -0.2%; FLuc counter: -9.5%; ELG1 repair inh: 0.0%; Rab9 promoter act: -7.1%; NPC1 promoter act: -2.8%; SMN2 splice enh: -4.3%[1.84 µM]

Results for CC1CCN(C2=C(NS(=O)(=O)c3ccccc3)C(=O)c3ccccc3C2=O)CC1 ?
ELG1 genotoxic: -4.9%; FLuc counter: inconclusive; ELG1 repair inh: -15.3%; Rab9 promoter act: 22.4%; NPC1 promoter act: 14.4%

How did CCOC(=O)Cc1csc(-n2sc3ccccc3c2=O)n1 do in these assays?
ELG1 genotoxic: inconclusive; FLuc counter: 9.53µM*; ELG1 repair inh: inconclusive; Rab9 promoter act: 28.1%; NPC1 promoter act: 22.2%; SMN2 splice enh: -1.4%

What do the screens show for `CNS(=O)(=O)c1cn(CC(=O)N2CCN(c3cc(C)ccc3C)CC2)cc1S(=O)(=O)NC`?
FLuc counter: -1.6%

Results for O=C(OCc1ccc(COC(=O)c2cccnc2Cl)cc1)c1cccnc1Cl ?
ELG1 genotoxic: -3.5%; FLuc counter: inconclusive; ELG1 repair inh: -1.0%; Rab9 promoter act: -7.0%; NPC1 promoter act: -4.6%; SMN2 splice enh: -4.1%

Results for Cc1ccc(S(=O)(=O)N[C@H](C(=O)OCC(=O)NC(=O)Nc2ccc3c(c2)OCCO3)C(C)C)cc1 ?
ELG1 genotoxic: -7.6%; FLuc counter: inconclusive; ELG1 repair inh: inconclusive; Rab9 promoter act: 1.0%; NPC1 promoter act: -2.5%; SMN2 splice enh: -34.6%

Results for COc1ccc(N=C2NC(=O)S/C2=C\c2ccc(N(C)C)cc2)cc1 ?
ELG1 genotoxic: inconclusive; FLuc counter: 21.3µM*; ELG1 repair inh: inconclusive; Rab9 promoter act: inconclusive; NPC1 promoter act: inconclusive; SMN2 splice enh: inconclusive

Results for O=c1c2c3nc4ccccc4nc3n(/N=C/c3ccncc3)c2ncn1-c1ccccc1 ?
ELG1 genotoxic: -3.1%; FLuc counter: -2.4%; ELG1 repair inh: -5.8%; Rab9 promoter act: -3.3%; NPC1 promoter act: -4.2%

How did COc1cc(OC)cc(C(=O)N2CC(=O)Nc3ccc(Cl)cc3C2c2ccccc2)c1 (centres undefined) do in these assays?
FLuc counter: -0.7%; SMN2 splice enh: -12.1%

Results for COc1ccc2sc(NC(=O)CC(C)C)nc2c1 ?
ELG1 genotoxic: 18.4µM*; FLuc counter: 10.7µM*; ELG1 repair inh: inconclusive; Rab9 promoter act: 4.47µM*; NPC1 promoter act: inconclusive; SMN2 splice enh: inconclusive

What do the screens show for `COc1ccc(COc2cc(-c3cccc(OC)c3)nc3ccc(NC(=O)c4ccccc4)cc23)cc1`?
ELG1 genotoxic: -3.6%; FLuc counter: 2.6%; ELG1 repair inh: 6.51µM*; Rab9 promoter act: -0.9%; NPC1 promoter act: -3.5%; SMN2 splice enh: -2.1%

What do the screens show for `Cc1ccc(OC(C)C(=O)Nc2nonc2-c2ccc(Br)cc2)cc1C` (centres undefined)?
FLuc counter: -4.9%

What do the screens show for `Cc1cccc(-c2nc3cc([N+](=O)[O-])ccc3o2)c1`?
ELG1 genotoxic: 16.4µM*; FLuc counter: 1.69µM*; ELG1 repair inh: inconclusive; Rab9 promoter act: 1.58µM*; NPC1 promoter act: 3.55µM*; SMN2 splice enh: 15.8µM*

What do the screens show for `N=C1C(c2nc3ccccc3[nH]2)=C(O)CN1c1ccc(CC(=O)O)cc1`?
ELG1 genotoxic: 0.0%; FLuc counter: -19.2%; ELG1 repair inh: 4.7%; Rab9 promoter act: 0.7%; NPC1 promoter act: -4.0%; SMN2 splice enh: -10.9%

Results for COc1ccc(NCc2cc3cc4c(cc3n(CC(=O)Nc3ccc(F)cc3)c2=O)OCCO4)cc1 ?
FLuc counter: 5.6%

What do the screens show for `O=C(Cn1cc(C(=O)C(F)(F)F)c2ccccc21)N1CCCCCC1`?
FLuc counter: -7.5%; SMN2 splice enh: -18.2%

How did COc1ccc(C(=O)CNc2ccccc2CO)cc1 do in these assays?
ELG1 genotoxic: inconclusive; FLuc counter: 16.9µM*; ELG1 repair inh: inconclusive; Rab9 promoter act: -3.2%; NPC1 promoter act: 9.6%; SMN2 splice enh: inconclusive

What do the screens show for `Cc1nc(SCc2cccc(F)c2)c2oc3ccccc3c2n1`?
ELG1 genotoxic: -8.2%; FLuc counter: -9.2%; ELG1 repair inh: 20.6µM*; Rab9 promoter act: -2.7%; NPC1 promoter act: -0.3%

How did Cc1ccccc1CN1C(=O)c2ccccc2S(=O)(=O)c2ccc(C(=O)OCC3CCCO3)cc21 (centres undefined) do in these assays?
FLuc counter: -7.7%

How did CCc1cccc(NC(=O)c2ccc(CNS(=O)(=O)c3ccc4c(c3)C(C)(C)C(=O)N4C)cc2)c1 do in these assays?
FLuc counter: -14.4%

What do the screens show for `COCCNC(=O)C(c1ccncc1)N(Cc1ccccc1)C(=O)Cn1nnc2ccccc21` (centres undefined)?
ELG1 genotoxic: -0.2%; FLuc counter: inconclusive; ELG1 repair inh: inconclusive; Rab9 promoter act: inconclusive; NPC1 promoter act: inconclusive; SMN2 splice enh: 12.6µM*

What do the screens show for `Cc1ccc(C(=O)N2CCC(c3c[nH]c4ccccc34)(c3c[nH]c4ccccc34)CC2)cc1`?
FLuc counter: -1.1%; SMN2 splice enh: 25.9%

Results for COc1ccccc1NC1=Nc2cccc3cccc1c23 ?
ELG1 genotoxic: -0.5%; FLuc counter: 19µM*; ELG1 repair inh: -6.8%; Rab9 promoter act: -0.8%; NPC1 promoter act: 1.7%

What do the screens show for `COc1cc(C(CC(=O)NCc2ccccc2)N2Cc3ccccc3C2=O)cc(OC)c1OC` (centres undefined)?
FLuc counter: -1.8%

Results for Cc1nn(C)c2c1c(C(F)(F)F)cc(=O)n2CC(=O)NCc1ccc(OC(C)C)cc1 ?
FLuc counter: -13.2%

Results for Cc1ccc(Cl)cc1S(=O)(=O)N1CCC(C(=O)NC2CCN(Cc3ccccc3)CC2)CC1 ?
ELG1 genotoxic: -10.7%; FLuc counter: 3.8%; ELG1 repair inh: 5.17µM*; Rab9 promoter act: -24.5%; NPC1 promoter act: -19.1%

What do the screens show for `Cc1ccc(CSc2ccc(-c3ccco3)nn2)cc1`?
ELG1 genotoxic: inconclusive; FLuc counter: 4.78µM*; ELG1 repair inh: inconclusive; Rab9 promoter act: 2.82µM*; NPC1 promoter act: 3.55µM*; SMN2 splice enh: 11.2µM*

How did CC(=O)C1=C(NC(=O)c2ccc(F)cc2)CC2C1C2(C)C (centres undefined) do in these assays?
ELG1 genotoxic: -4.5%; FLuc counter: 21.3µM*; ELG1 repair inh: 5.2%; Rab9 promoter act: 13.3%; NPC1 promoter act: 0.8%; SMN2 splice enh: -15.6%

How did NS(=O)(=O)c1ccc(NC(=S)NC(=O)c2ccc(-c3ccccc3)cc2)cc1 do in these assays?
ELG1 genotoxic: 16.2%; FLuc counter: -0.3%; ELG1 repair inh: inconclusive; Rab9 promoter act: 0.3%; NPC1 promoter act: -6.1%; SMN2 splice enh: -26.7%
